The results in this text go back to PubChem BioAssay AID449762 (Southern Research Specialized Biocontainment Screening …, 2010).

For orientation: inhibition means the change of the read-out against control, counted positive when it falls.

Molecules are shown by their SMILES. The whole screen tested about 330,000 compounds, of which about 1,900 (0.58%) were called active. Roughly 4% stayed inconclusive and do not appear here. These entries were drawn from the full list. Entries with a potency or affinity are not part of this list. Values without a mark were called inactive. Cut-off read from the data, not from the text of the source: inconclusive = inhibition above about 70% without an active follow-up result; inactive = below that.

This assay can be described thus: M. tuberculosis growth inhibition, HTS (AID 449762).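 Note: bacterial growth assessed after seven days of incubation.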 The following applies: M. tuberculosis H37Rv growth inhibition, 7H9 media; at 25 µM; stronger effect = higher value.
Turning to `Cc1cc(C)nc(OC(C(=O)O)C(OCC(C)C)(c2ccccc2)c2ccccc2)n1` (stereo not drawn), the inhibition was -3.41%. Under `Cc1cccc(C(=O)NC2CC(C)(C)NC(C)(C)C2)c1` stands -6.34%. Consider `Cc1ccc(S(=O)(=O)/N=C2/NC(=O)/C(=C/c3ccc(Br)o3)S2)cc1`, for which the inhibition was -2.8%. Take `COC(=O)c1ccc(CSc2nnc(CNC(=O)c3ccccc3F)o2)o1`: the inhibition was 4.26%. With `CCc1c(C2(O)CCCCC2)[nH]c2ccc(C#N)cc12` the figure was 5.4%; with `Cc1c(C2(O)CCCCC2)[nH]c2cc(C(F)(F)F)ccc12`, 15.3%. Under `Cc1nn(S(=O)(=O)c2ccc(C(C)C)cc2)c(C)c1S(=O)(=O)N1CCOCC1` stands -4.31%.

As for `Cc1nn(CC(=O)NCCCN2C(C)CCCC2C)c(=O)c2cc3occc3n12` (stereo not drawn), the inhibition is 5.96%. Under `CCCn1c(CC)nc([N+](=O)[O-])c1Sc1ccc(C)cc1` stands -12%; under `CCCc1nc([N+](=O)[O-])c(S(=O)(=O)c2ccccc2)n1CC(C)C`, 10%; under `CN(CC(=O)Nc1ccc(OC(F)(F)F)cc1)C(=O)/C=C/c1ccco1`, 5.57%. In the case of `Cc1ccc(NC(=O)CN(C)C(=O)/C=C/c2ccc3c(c2)OCO3)cc1`, the inhibition was 6.72%. With `CCCCc1c(O)nc(SCC(=O)N2CCCCC2)[nH]c1=O` the figure was 17.7%. As to `COc1ccc(-c2nnc(SCC(=O)NC3CCCC3)n2C)cc1`, the inhibition was -3.82%. For the molecule `Cc1ccc(C(=O)/C=C/c2ccccc2)o1`, the inhibition was 4.37%. Under `Cc1ccc(C(=O)/C=C/c2ccc3c(c2)OCO3)o1` stands 1.84%; under `CC1CCCCN1S(=O)(=O)c1cccc2nonc12` (stereo not drawn), -1.08%.

For `CCC(CC)NC(=O)c1cc2c(C)nn(Cc3ccccc3Cl)c2s1`, the inhibition was -1.27%. Take `Cc1nn(Cc2ccccc2Cl)c2sc(C(=O)NC(C)(C)C)cc12`: the inhibition was 30.5%.

Take `CCCCNC(=O)CCNC(=O)c1ccc(C(C)(C)C)cc1`: the inhibition is -8.34%. Consider `CCCNC(=O)CCNC(=O)c1ccc(C(C)(C)C)cc1`, for which the inhibition was -4.92%. With `O=C(CSc1nnc(-c2c[nH]c3ccccc23)o1)N(Cc1ccccc1)c1ccc(F)cc1` the figure was -6.56%; with `Cc1nc(SCc2nc3ccccc3[nH]2)c2oc3ccc(Br)cc3c2n1`, 18%. Under `Cc1ccccc1CN1C(=O)[C@H]2Cc3c([nH]c4ccccc34)C(C)(C)N2C1=O` stands -6.56%; under `Cc1ccccc1CN1C(=O)[C@@H]2Cc3c([nH]c4ccccc34)C(C)(C)N2C1=O`, 8.29%; under `C/C=C(\C)C(=O)NCCN1C2=NC[C@H](C)N2C[C@@H]1Cc1ccc(OC)cc1`, 0.12%. Turning to `Nc1nc(Cl)cc(N2CCC(c3cc(-c4ccc(Cl)cc4)n[nH]3)CC2)n1`, the inhibition was 4.43%. Under `COc1ccc(OC)c(-c2cc(C3CCN(c4cc(Cl)nc(N)n4)CC3)[nH]n2)c1` stands -10.8%; under `COc1ccc(-c2cc(C3CCN(c4ccc(C(C)=O)cc4[N+](=O)[O-])CC3)[nH]n2)cc1`, 2.56%; under `CC(=O)c1ccc(N2CCC(c3cc(-c4ccc(Cl)cc4)n[nH]3)CC2)c([N+](=O)[O-])c1`, -1.54%. With `Cc1cc(OCC(=O)NCc2ccccn2)c2c(C)c(Cc3ccccc3)c(=O)oc2c1` the figure was 3.29%; with `O=C(CN(Cc1cccs1)C(=O)CN1C(=O)COc2ccccc21)NCc1ccco1`, -10.2%. As for `COc1ccc(S(=O)(=O)N2CCN(C(=O)CCNC(=O)c3ccccc3Cl)CC2)cc1`, the inhibition was -12.2%. Under `COc1cc(OC)nc(Oc2cc(/C=N/O)ccc2OC)n1` stands 6.12%. For `O=C(O)c1ccccc1NS(=O)(=O)c1ccc(NN=Cc2ccc(F)cc2)c([N+](=O)[O-])c1`, the inhibition was 9.86%.

Consider `OC1(c2ccc(F)cc2)CCN(Cc2nnnn2Cc2cccs2)CC1`, for which the inhibition is 5.23%.

With `O=C(O)CSc1nnnn1-c1ccc2c(c1)OCCO2`, the inhibition was -0.83%. For the molecule `CC(C)OC(=O)CSc1nnnn1-c1ccc2c(c1)OCCO2`, the inhibition is -0.39%. As for `O=C(NCCC1=CCCCC1)C1CCN(S(=O)(=O)c2cccc(C(F)(F)F)c2)CC1`, the inhibition was 5.79%. Turning to `CSc1nsc(SCCN2C(=O)c3ccccc3C2=O)n1`, the inhibition was 2.52%. With `CCOC(=O)CSc1snnc1C`, the inhibition was -6.63%. Under `CCOC(=O)CSc1nn(C)c(=S)s1` stands 0.33%; under `CCOC(=O)CSc1nnc(-c2ccccc2)c(=O)[nH]1`, -2.8%; under `Cc1cc(C)nc(NC(=O)CSc2nn(-c3ccccc3)c(=S)s2)n1`, -0.15%.

As for `Nc1nnc(SCCN2C(=O)c3ccccc3C2=O)s1`, the inhibition is -1.41%. Under `Cc1ccc(NC(=S)N(CCN(C)C)C(C)c2cccnc2)c(C)c1` (stereo not drawn) stands 4.11%; under `COC(=O)c1cc(OC)c(OC)cc1NC(=O)c1c(-c2ccccc2Cl)noc1C`, -3.97%. Under `Cc1ccc(-c2csc(NC(=O)c3ccccc3Cl)c2C(=O)O)cc1` stands 13.9%; under `CSc1cccc(NC(=O)C2C3C=CC4(O3)C2C(=O)N(CCCN2CCOCC2)C4C(=O)NC2CCCCC2)c1` (stereo not drawn), 3.36%; under `O=C(c1ccccc1F)N1CCN(S(=O)(=O)c2ccc3ccccc3c2)CC1`, 7.72%.

Take `COc1ccc(NS(=O)(=O)c2cc(NC(=O)C3CC3)ccc2N2CCCCC2)cc1`: the inhibition is 1.69%. For the molecule `CC(=O)N1CCn2c3c(c4cc(C)ccc42)CCCC31` (stereo not drawn), the inhibition is 4.84%. In the case of `Cc1ccc2c(c1)c1c3n2CCN(C(=O)CN2CCN(C)CC2)C3CCC1` (stereo not drawn), the inhibition was -3.37%. With `CC(C)CCN1CCN(CC(c2ccccc2)c2ccccc2)CC1CCO` (stereo not drawn) the figure was -4.44%. As for `Cc1ccc(Cn2c(=N)c(C(=O)NCc3ccco3)cc3c(=O)n4ccccc4nc32)cc1`, the inhibition is 4.13%. Under `COCCn1c(=N)c(C(=O)NCc2ccco2)cc2c(=O)n3cc(C)ccc3nc21` stands 0.47%.

For `COc1ccc(NC(=O)CN2CCN(c3nc(-c4ccc(F)cc4)cs3)CC2)c(OC)c1`, the inhibition is 8.68%. As to `O=[N+]([O-])c1ccc(F)c(N=Cc2ccc(Br)s2)c1`, the inhibition is 1.92%.
